Reference: PubChem BioAssay AID1347156 (National Center for Advancing Translational Sciences (NCATS), 2019)
Records with an inconclusive call do not appear. Where a call stands in place of a potency, no number is given. Active and inactive are the calls of the source. Calls follow the shape of the dose curve; as a rule, active = well fitted cell-killing curve with a large enough effect; inconclusive = small, poorly fitted or top-dose-only effect; inactive = flat fitted curve, though single readings scatter.

Experiment: DAPI mCherry counterscreen qHTS for Zika virus inhibitors; also: nearly all actives have a fitted effect of over 55% in size
Conditions: Vero cells, DAPI nuclear count cytotoxicity, imaging 48-72 h, infected with Zika reporter virus, MOI 1; series mostly up to 32.6 µM
Method in brief: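 Imaging read-out after fixation and Hoechst nuclear staining: percent infection from mCherry-positive cells (above 3 SD of negative controls) and nuclear counts. Setup: Vero cells pre-plated overnight, compound added, infected with ZIKV-mCherry (MOI 1), 48-72 hrs, 37 degrees C.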
Potency is read from the fitted curve at half-maximal effect.

Compound | Potency
Cc1cccc(C)c1-n1c(SCC(=O)Nc2ccc(C(=O)O)cc2)nnc1-c1cccc([S+](=O)([O-])N2CCCC2)c1 | inactive
COc1ccc(-c2cc(=O)c3c(O)cc(O)c(-c4cc(-c5cc(=O)c6c(O)cc(O)cc6o5)ccc4OC)c3o2)cc1 | 12.6 µM (active)
CCCCCCCC/C=C\CCCCCCCC(=O)NCCc1ccc(O)c(O)c1 | 8.91 µM (active)
CN(C)[C@@H]1C(=O)C(C(N)=O)=C(O)[C@@]2(O)C(=O)C3=C(O)c4c(O)cccc4C[C@H]3C[C@@H]12 | inactive
Cc1oc2c(cc(NS(=O)(=O)c3ccc(Cl)cc3)c3ccccc32)c1C(=O)OCc1ccccc1 | inactive
COc1cc(-c2ccc(N=Nc3ccc4c(S(=O)(=O)O)cc(S(=O)(=O)O)c(N)c4c3O)c(OC)c2)ccc1N=Nc1ccc2c(S(=O)(=O)O)cc(S(=O)(=O)O)c(N)c2c1O | inactive
Cc1ccc(NC(=O)c2ccc3c(O)c(S(=O)(=O)c4ccc(Cl)cc4)c(=O)[nH]c3c2)cc1 | inactive
CO[C@H]1C[C@@H](O[C@@H]2/C(C)=C/C[C@@H]3C[C@@H](C[C@]4(CC[C@H](C)[C@@H](C5CCCCC5)O4)O3)OC(=O)[C@@H]3C=C(C)/C(=N/O)[C@H]4OC/C(=C\C=C\[C@@H]2C)[C@]43O)O[C@@H](C)[C@H]1O | 11.2 µM (active)
Cc1c(Cl)cccc1NS(=O)(=O)c1ccc(NS(=O)(=O)c2ccc3c(c2)OCCO3)cc1 | 31.6 µM (active)
O=S(=O)(Nc1ccc(O)c(Sc2nc3ccccc3s2)c1)c1cc(Cl)ccc1Cl | 35.5 µM (active)
